Several values for one entry are separate records, joined by “and”; a condition that tells them apart may be missing. Identical values can stand only once. Out of some 5,500 compounds screened, about 2,000 (36%) were called active. Roughly 18% stayed inconclusive and do not appear here. No stated cut-off is given here; in the data, active means normalized growth mostly below about 0.91 (no sharp cut-off); inconclusive means no clear call, values can overlap the other calls; inactive means mostly above about 0.92. The list shows a part of the results.
Experiment: chemical genetic growth profiling, strain panel (AID 1159580);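 further: tested at 20 µM; growth read once vehicle control cultures reached saturation at 30 °C; 1 = growth at the plate median or of vehicle wells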
Conditions: S. cerevisiae deletion strains, growth OD

Measured: normalized growth

O=c1c(-c2ccc(O)cc2)coc2cc(O)ccc12
inactive: locus YAL013W, strain DEP1, stronger effect = lower value 0.964 | locus YAL021C, strain ccr4, stronger effect = lower value 0.996 | locus YAL026C, strain drs2, stronger effect = lower value 0.983 | locus YAL030W, strain snc1, stronger effect = lower value 0.989 | locus YAL040C, strain CLN3, stronger effect = lower value 1.01 | locus YBL061C, strain skt5, stronger effect = lower value 0.983 | locus YBR009C, strain hhf1, stronger effect = lower value 0.97 | locus YBR021W, strain FUR4, stronger effect = lower value 0.924 | locus YBR023C, strain chs3, stronger effect = lower value 0.978 | locus YBR171W, strain sec66, stronger effect = lower value 0.969 | locus YBR229C, strain ROT2, stronger effect = lower value 1.01 | locus YBR231C, strain swc5, stronger effect = lower value 0.986 | locus YBR279W, strain paf1, stronger effect = lower value 0.999 | locus YCL011C, strain gbp2, stronger effect = lower value 0.98 | locus YCL016C, strain dcc1, stronger effect = lower value 0.977 | locus YCL029C, strain bik1, stronger effect = lower value 0.983 | locus YCL061C, strain MRC1 (second series), stronger effect = lower value 1.01 | locus YCL061C, strain MRC1, stronger effect = lower value 0.975 | locus YCL069W, strain vba3, stronger effect = lower value 0.995 | locus YCR088W, strain abp1, stronger effect = lower value 0.987 | locus YDL005C, strain med2, stronger effect = lower value 0.976 | locus YDL035C, strain GPR1, stronger effect = lower value 1.01 | locus YDL040C, strain nat1, stronger effect = lower value 0.987 | locus YDL074C, strain BRE1, stronger effect = lower value 0.97 | locus YDL101C, strain DUN1, stronger effect = lower value 1.01 | locus YDL134C, strain PPH21, stronger effect = lower value 1 | locus YDL185W, strain tfp1, stronger effect = lower value 0.987 | locus YDL192W, strain arf1, stronger effect = lower value 1.01 | locus YDR001C, strain nth1, stronger effect = lower value 0.984 | locus YDR069C, strain doa4, stronger effect = lower value 0.985 | locus YDR101C, strain arx1, stronger effect = lower value 0.964 | locus YDR137W, strain rgp1, stronger effect = lower value 1 | locus YDR150W, strain NUM1, stronger effect = lower value 0.984 | locus YDR159W, strain sac3, stronger effect = lower value 0.974 | locus YDR162C, strain NBP2, stronger effect = lower value 1 | locus YDR195W, strain ref2 1.04 | locus YDR297W, strain sur2, stronger effect = lower value 0.978 | locus YDR318W, strain mcm21, stronger effect = lower value 0.99 | locus YDR334W, strain swr1, stronger effect = lower value 1 | locus YDR335W, strain msn5, stronger effect = lower value 0.992 | locus YDR363W, strain ESC2, stronger effect = lower value 1.01 | locus YDR388W, stronger effect = lower value 0.98 | locus YDR392W, strain spt3, stronger effect = lower value 0.849 | locus YDR502C, strain sam2, stronger effect = lower value 0.951 | locus YEL003W, strain gim4, stronger effect = lower value 0.989 | locus YEL037C, strain rad23, stronger effect = lower value 0.985 | locus YEL061C, strain CIN8 (second series), stronger effect = lower value 0.996 | locus YEL061C, strain CIN8, stronger effect = lower value 1.01 | locus YER002W, strain NOP16, stronger effect = lower value 0.992 | locus YER015W, strain faa2, stronger effect = lower value 0.993 | locus YER016W, strain bim1, stronger effect = lower value 0.982 | locus YER110C, stronger effect = lower value 0.974 | locus YER111C, strain swi4, stronger effect = lower value 0.98 | locus YER155C, strain BEM2 (second series), stronger effect = lower value 0.972 | locus YER155C, strain BEM2, stronger effect = lower value 0.992 | locus YER167W, strain BCK2, stronger effect = lower value 1 | locus YFR010W, strain ubp6, stronger effect = lower value 0.982 | locus YGL078C, strain dbp3, stronger effect = lower value 0.977 | locus YGL086W, strain mad1, stronger effect = lower value 0.969 | locus YGL167C, strain pmr1, stronger effect = lower value 0.981 | locus YGL173C, strain kem1, stronger effect = lower value 0.971 | locus YGL227W, strain vid30, stronger effect = lower value 0.984 | locus YGL240W, strain doc1, stronger effect = lower value 0.958 | locus YGL248W, strain PDE1, stronger effect = lower value 1.01 | locus YGL253W, strain hxk2, stronger effect = lower value 0.956 | locus YGR078C, strain PAC10, stronger effect = lower value 0.965 and 1.01 | locus YGR135W, strain pre9, stronger effect = lower value 0.957 | locus YGR229C, strain SMI1, stronger effect = lower value 0.974 | locus YGR252W, strain gcn5, stronger effect = lower value 0.825 | locus YHR013C, strain ard1, stronger effect = lower value 0.959 | locus YHR027C, strain rpn1, stronger effect = lower value 0.995 | locus YHR030C, strain SLT2, stronger effect = lower value 1.01 and 1.02 | locus YHR079C, strain IRE1 (second series), stronger effect = lower value 0.993 | locus YHR079C, strain IRE1, stronger effect = lower value 0.999 | locus YHR094C, strain hxt1, stronger effect = lower value 0.99 | locus YHR129C, strain ARP1, stronger effect = lower value 1.01 | locus YHR142W, strain chs7, stronger effect = lower value 0.943 | locus YHR200W, strain rpn10, stronger effect = lower value 0.979 | locus YIL066C, strain RNR3, stronger effect = lower value 1.02 | locus YIL073C, strain SPO22, stronger effect = lower value 0.951 | locus YIL125W, strain kgd1, stronger effect = lower value 0.988 | locus YIR030C, strain dcg1, stronger effect = lower value 0.978 | locus YJL092W, strain hpr5, stronger effect = lower value 0.981 | locus YJL095W, strain BCK1 (second series), stronger effect = lower value 0.98 | locus YJL095W, strain BCK1, stronger effect = lower value 0.977 and 1.03 | locus YJL115W, strain asf1, stronger effect = lower value 0.994 | locus YJL129C, strain trk1, stronger effect = lower value 0.969 | locus YJL134W, strain LCB3, stronger effect = lower value 1.01 | locus YJL154C, strain vps35, stronger effect = lower value 0.986 | locus YJL164C, strain tpk1, stronger effect = lower value 0.966 | locus YJL166W, strain qcr8, stronger effect = lower value 0.963 | locus YJL168C, strain set2, stronger effect = lower value 0.99 | locus YJL187C, strain SWE1 (second series), stronger effect = lower value 0.987 | locus YJL187C, strain SWE1, stronger effect = lower value 0.984 | locus YJR043C, strain POL32, stronger effect = lower value 0.994 | locus YJR066W, strain TOR1, stronger effect = lower value 0.989 | locus YKL009W, strain mrt4, stronger effect = lower value 0.951 | locus YKL068W, stronger effect = lower value 1 | locus YKL085W, strain MDH1 (second series), stronger effect = lower value 1.01 | locus YKL085W, strain MDH1, stronger effect = lower value 1.01 | locus YKL160W, strain elf1, stronger effect = lower value 0.971 | locus YKR001C, strain vps1, stronger effect = lower value 0.963 | locus YKR026C, strain gcn3, stronger effect = lower value 0.976 | locus YKR091W, strain srl3, stronger effect = lower value 0.982 | locus YLL001W, strain dnm1, stronger effect = lower value 0.945 | locus YLL026W, stronger effect = lower value 0.976 | locus YLL041C, strain sdh2, stronger effect = lower value 0.986 | locus YLR027C, strain aat2, stronger effect = lower value 0.973 | locus YLR039C, strain RIC1, stronger effect = lower value 1.05 | locus YLR058C, strain SHM2, stronger effect = lower value 1 | locus YLR102C, strain apc9, stronger effect = lower value 0.998 | locus YLR113W, strain HOG1, stronger effect = lower value 0.933 | locus YLR221C, strain rsa3, stronger effect = lower value 0.953 | locus YLR258W, strain gsy2, stronger effect = lower value 0.978 | locus YLR262C, strain YPT6 (second series), stronger effect = lower value 0.969 | locus YLR262C, strain YPT6, stronger effect = lower value 1.09 | locus YLR268W, strain sec22, stronger effect = lower value 0.949 | locus YLR320W, strain mms22, stronger effect = lower value 0.939 | locus YLR330W, strain CHS5, stronger effect = lower value 1 | locus YLR342W, strain FKS1 (second series), stronger effect = lower value 0.997 | locus YLR342W, strain FKS1, stronger effect = lower value 0.987 | locus YLR357W, strain rsc2, stronger effect = lower value 0.941 | locus YLR370C, strain arc18, stronger effect = lower value 0.982 | locus YLR371W, strain rom2, stronger effect = lower value 0.985 | locus YLR384C, strain iki3, stronger effect = lower value 1 | locus YLR418C, strain cdc73, stronger effect = lower value 0.888 | locus YML016C, strain PPZ1, stronger effect = lower value 1.02 | locus YML032C, strain rad52, stronger effect = lower value 0.977 | locus YML120C, strain ndi1, stronger effect = lower value 0.991 | locus YML124C, strain tub3, stronger effect = lower value 0.98 | locus YMR058W, strain fet3, stronger effect = lower value 0.981 | locus YMR078C, strain ctf18, stronger effect = lower value 0.979 | locus YMR125W, strain sto1, stronger effect = lower value 0.99 | locus YMR129W, stronger effect = lower value 0.989 | locus YMR205C, strain PFK2, stronger effect = lower value 0.957 | locus YMR223W, strain ubp8, stronger effect = lower value 0.978 | locus YMR231W, strain pep5, stronger effect = lower value 0.992 | locus YMR307W, strain GAS1, stronger effect = lower value 0.951 and 1.01 | locus YNL067W, strain RPL9B, stronger effect = lower value 0.966 | locus YNL071W, strain lat1, stronger effect = lower value 0.979 | locus YNL128W, strain TEP1, stronger effect = lower value 1 | locus YNL153C, strain GIM3, stronger effect = lower value 0.982 and 1.04 | locus YNL175C, strain NOP13, stronger effect = lower value 0.994 | locus YNL183C, strain NPR1, stronger effect = lower value 0.993 | locus YNL197C, strain WHI3, stronger effect = lower value 0.979 | locus YNL209W, strain ssb2, stronger effect = lower value 0.99 | locus YNL224C, strain SQS1, stronger effect = lower value 1 | locus YNL233W, strain BNI4, stronger effect = lower value 0.966 | locus YNL248C, strain rpa49, stronger effect = lower value 0.97 | locus YNL250W, strain rad50, stronger effect = lower value 1.01 | locus YNL271C, strain bni1, stronger effect = lower value 0.985 | locus YNL298W, strain CLA4, stronger effect = lower value 0.997 | locus YNL307C, strain MCK1, stronger effect = lower value 0.97 | locus YNL322C, strain KRE1 (second series), stronger effect = lower value 0.966 | locus YNL322C, strain KRE1, stronger effect = lower value 1 | locus YNR049C, strain mso1, stronger effect = lower value 0.985 | locus YNR052C, strain pop2, stronger effect = lower value 0.988 | locus YOL006C, strain TOP1, stronger effect = lower value 0.931 | locus YOL012C, strain htz1 0.695 | locus YOL147C, strain pex11, stronger effect = lower value 0.982 | locus YOR001W, strain rrp6, stronger effect = lower value 1 | locus YOR061W, strain CKA2, stronger effect = lower value 1.02 | locus YOR069W, strain VPS5, stronger effect = lower value 1.01 | locus YOR070C, strain gyp1, stronger effect = lower value 0.982 | locus YOR080W, strain dia2, stronger effect = lower value 0.98 | locus YOR083W, strain WHI5 (second series), stronger effect = lower value 1.05 | locus YOR083W, strain WHI5, stronger effect = lower value 0.945 | locus YOR106W, strain vam3, stronger effect = lower value 0.954 | locus YOR136W, strain idh2, stronger effect = lower value 0.97 | locus YOR144C, strain elg1, stronger effect = lower value 0.985 | locus YOR184W, strain ser1, stronger effect = lower value 0.935 | locus YOR231W, strain MKK1, stronger effect = lower value 1.03 | locus YOR265W, strain rbl2, stronger effect = lower value 0.985 | locus YOR270C, strain vph1, stronger effect = lower value 0.913 | locus YOR290C, strain snf2, stronger effect = lower value 0.902 | locus YOR316C, strain cot1, stronger effect = lower value 0.986 | locus YPL051W, strain arl3, stronger effect = lower value 0.988 | locus YPL055C, strain LGE1, stronger effect = lower value 0.958 | locus YPL078C, strain atp4, stronger effect = lower value 0.956 | locus YPL106C, strain sse1, stronger effect = lower value 0.935 | locus YPL240C, strain hsp82, stronger effect = lower value 1 | locus YPL241C, strain CIN2, stronger effect = lower value 1 | locus YPL256C, strain CLN2, stronger effect = lower value 0.992 | locus YPR119W, strain clb2, stronger effect = lower value 0.984 | locus YPR141C, strain kar3, stronger effect = lower value 0.997 | locus YPR163C, strain tif3, stronger effect = lower value 0.982 | locus YPR167C, strain met16, stronger effect = lower value 0.984 | strain wtn01, stronger effect = lower value 0.953

Source: PubChem BioAssay AID1159580 (chemical genetic matrix, 2015)
